Among the data in ChEMBL document CHEMBL4513146, “CO-ADD screening of Karazin Kharkiv National University (Ukraine) compounds” are Inhibition values, retold here.

Entries with a potency or affinity are not part of this list.

The test system of the first assay is Klebsiella pneumoniae. To be noted: Concentration 32 ug.mL-1;; ASSAY_TEST Inhibition of Bacterial Growth; detection method Absorption (OD600); MEDIA CAMHB; plate type 384well; NBS; CORNING #3640; time 18 hr.
`O=C(CSc1nnc2c3cc(-c4ccc(F)cc4)nn3ccn12)NCCc1ccccc1`: the Inhibition turned out to be 7.72%.

For `COc1ccc(NC(=O)Cn2nc3ccc(SC(C)C)nn3c2=O)cc1OC`, the Inhibition stood at 9.91%.

With `CCCCOc1ccc(-c2cc3c4nnc(SCC(=O)NCc5ccc(OC)cc5)n4ccn3n2)cc1`, the Inhibition is listed as 6.37%.

Take `CCCn1c(=O)c2ccc(C(=O)NC3CCCCC3)cc2n2c(=O)n(CC#N)nc12`: the Inhibition is 5.71%.

`CCc1ccc(NC(=O)Cn2nc3c(Sc4ccccc4)nccn3c2=O)cc1`: the Inhibition came to 6.05%.

For `O=c1c2nnc(SCc3ccc(Cl)cc3)n2ccn1-c1ccc(F)cc1`, the Inhibition worked out at 9.2%.

`O=S(=O)(c1cccn2cnnc12)N(Cc1cccc(Cl)c1)c1cc(F)cc(F)c1`: the Inhibition stood at 8.32%.

On to `COc1ccc(-c2cc3c4nn(CC(=O)Nc5ccccc5)c(=O)n4ccn3n2)cc1`, for which the Inhibition is listed as 8.66%.

Turning to `COc1cccc(CN(c2ccccc2)S(=O)(=O)c2ccc3nncn3c2)c1`, the Inhibition came to 0.32%.

As for `Cc1ccc(-c2ccc3nnc(CCC(=O)NCc4ccc(C(F)(F)F)cc4)n3n2)cc1C`, the Inhibition came out at 11.76%.

`O=C(Cn1nc2ccc(Sc3ccccc3)nn2c1=O)N1CCN(c2ccc(F)cc2)CC1`: the Inhibition is recorded as 5.94%.

As to `CCOc1ccc(C(=O)CSc2nnc3c(=O)n(-c4ccc(OCC)cc4)ccn23)cc1`, the Inhibition stood at 14.22%.

In the case of `COc1ccc(CNC(=O)CSc2nnc3c4cc(-c5ccc(C)cc5)nn4ccn23)cc1OC`, the Inhibition stood at 9.92%.

For the compound `COc1cccc(-c2nc(CSc3nc4ccccc4n4c(C(C)C)nnc34)c(C)o2)c1OC`, the Inhibition is reported as 2.62%.

Turning to `Cc1cc(C)cc(Nc2nc(C)cc3nn(CC(=O)N(C)c4cccc(C)c4)c(=O)n23)c1`, the Inhibition came to 7.61%.

On to `COc1cc(NC(=O)Cn2nc3c(N4CCCC(C)C4)nccn3c2=O)cc(OC)c1` (stereo unspecified), for which the Inhibition amounted to 5.76%.

Regarding `CCCCOc1ccc(-c2cc3c4nnc(SCC(=O)Nc5ccc(CC)cc5)n4ccn3n2)cc1`, the Inhibition amounted to 9.73%.

With `COc1ccc(NC(=O)Cn2c(=O)c3nnc(C)n3c3ccccc32)cc1Cl`, the Inhibition is 11.31%.

With `CC(=O)c1cccc(NC(=O)CSc2nc3ccccc3n3c(C)nnc23)c1`, the Inhibition was 2.18%.

On to `CCCCOc1ccc(-c2cc3c4nnc(SCC(=O)Nc5ccc(Cl)cc5)n4ccn3n2)cc1`, for which the Inhibition stood at 11.84%.

In the case of `CCCc1nnc2c(=O)n(CC(=O)Nc3ccc4c(c3)OCCO4)c3ccccc3n12`, the Inhibition is reported as -1.14%.

On to `COc1ccccc1-n1ccn2c(SCc3cccc(Cl)c3)nnc2c1=O`, for which the Inhibition came to 1.3%.

Consider `O=C(Cn1nc2c3cc(F)ccc3ncn2c1=O)Nc1ccc2c(c1)OCO2`, for which the Inhibition worked out at 1.07%.

For the compound `O=C(Cn1nc2c(SCc3ccccc3)nccn2c1=O)NCc1ccc(Cl)cc1`, the Inhibition was -3.05%.

As for `COc1ccccc1NC(=O)Cn1nc2c(SCc3ccccc3)nccn2c1=O`, the Inhibition stood at 0.49%.

Take `CCOC(=O)c1ccc(NC(=O)CSc2nnc3c4cc(-c5ccc(OC)cc5)nn4ccn23)cc1`: the Inhibition was determined as 14.8%.

For another assay, the system named is Candida albicans. To be noted: Concentration 32 ug.mL-1; ASSAY_TEST Inhibition of Fungal Growth; detection method Absorption (OD530).
On to `COc1ccc(NC(=O)Cn2nc3ccc(SCc4ccc(Cl)cc4)nn3c2=O)cc1OC`, for which the Inhibition is on record as 32.62%.

Take `CC(C)c1nnc2c(SCC(=O)Nc3ccccc3F)nc3ccccc3n12`: the Inhibition is 2.9%.

Consider `Cc1ccc(Cn2c(=O)c3ccccc3n3c(=O)n(CC(=O)Nc4ccc5c(c4)OCCO5)nc23)cc1`, for which the Inhibition turned out to be 0.1%.

In the case of `Cc1ccc(N(Cc2cccc(C)c2)S(=O)(=O)c2cccn3c(C)nnc23)cc1`, the Inhibition was found to be 4.46%.

As to `O=C(Cn1nc2c(Sc3cccc(F)c3)nccn2c1=O)Nc1cccc(C(F)(F)F)c1`, the Inhibition was -0.63%.

Regarding `Cc1ccc(-c2nc(CSc3nc4ccccc4n4c(C(C)C)nnc34)c(C)o2)cc1`, the Inhibition is listed as 2.71%.

In the case of `CCOc1ccc(-n2ccn3c(SCc4cccc(C(F)(F)F)c4)nnc3c2=O)cc1`, the Inhibition came out at 0.48%.

`C=Cc1ccc(Cn2nc3c(=O)n(-c4cccc(Cl)c4C)ccn3c2=O)cc1`: the Inhibition was -0.15%.

`O=C(Cn1nc2ccc(C(=O)NCc3ccccc3)cn2c1=O)Nc1ccc(Br)cc1`: the Inhibition is given as 2.27%.

On to `COC(=O)c1cccc(NC(=O)Cn2nc3ccc(-c4ccccc4)nn3c2=O)c1`, for which the Inhibition turned out to be 4.96%.

In the case of `COc1ccc2[nH]cc(C(=O)CSc3nnc4c(=O)n(-c5cccc(Cl)c5C)ccn34)c2c1`, the Inhibition worked out at 2.95%.

On to `COc1ccc(-c2cc3c4nnc(SCC(=O)NCc5ccc(C)cc5)n4ccn3n2)cc1`, for which the Inhibition turned out to be 1.56%.

As for `Cc1ccc(-c2ccc3nn(Cc4nc(-c5ccc(Cl)cc5)no4)c(=O)n3n2)cc1C`, the Inhibition turned out to be 1.35%.

For `Cc1nnc2ccc(S(=O)(=O)N(Cc3cccc(F)c3)c3cccc(Cl)c3)cn12`, the Inhibition is reported as -0.21%.

As to `O=C(CSc1nnc2c3cc(-c4ccc(F)cc4)nn3ccn12)NCCc1ccccc1`, the Inhibition turned out to be 2.21%.

Regarding `COc1ccc(NC(=O)Cn2nc3ccc(SC(C)C)nn3c2=O)cc1OC`, the Inhibition was 1.32%.

With `CCCCOc1ccc(-c2cc3c4nnc(SCC(=O)NCc5ccc(OC)cc5)n4ccn3n2)cc1`, the Inhibition was found to be 17.75%.

As to `CCCn1c(=O)c2ccc(C(=O)NC3CCCCC3)cc2n2c(=O)n(CC#N)nc12`, the Inhibition is on record as 1.88%.

For the compound `CCc1ccc(NC(=O)Cn2nc3c(Sc4ccccc4)nccn3c2=O)cc1`, the Inhibition is on record as 4.46%.

On to `O=c1c2nnc(SCc3ccc(Cl)cc3)n2ccn1-c1ccc(F)cc1`, for which the Inhibition is on record as 1.38%.

Take `O=S(=O)(c1cccn2cnnc12)N(Cc1cccc(Cl)c1)c1cc(F)cc(F)c1`: the Inhibition is recorded as 1.62%.

For `COc1ccc(-c2cc3c4nn(CC(=O)Nc5ccccc5)c(=O)n4ccn3n2)cc1`, the Inhibition turned out to be 6.28%.

Take `COc1cccc(CN(c2ccccc2)S(=O)(=O)c2ccc3nncn3c2)c1`: the Inhibition was found to be 2.69%.

Turning to `Cc1ccc(-c2ccc3nnc(CCC(=O)NCc4ccc(C(F)(F)F)cc4)n3n2)cc1C`, the Inhibition was 2.25%.

Regarding `O=C(Cn1nc2ccc(Sc3ccccc3)nn2c1=O)N1CCN(c2ccc(F)cc2)CC1`, the Inhibition came to 0.64%.

As to `CCOc1ccc(C(=O)CSc2nnc3c(=O)n(-c4ccc(OCC)cc4)ccn23)cc1`, the Inhibition stood at 5.82%.

As for `COc1ccc(CNC(=O)CSc2nnc3c4cc(-c5ccc(C)cc5)nn4ccn23)cc1OC`, the Inhibition was -0.42%.

On to `COc1cccc(-c2nc(CSc3nc4ccccc4n4c(C(C)C)nnc34)c(C)o2)c1OC`, for which the Inhibition is -0.24%.

As to `Cc1cc(C)cc(Nc2nc(C)cc3nn(CC(=O)N(C)c4cccc(C)c4)c(=O)n23)c1`, the Inhibition is recorded as 2.11%.

As for `COc1cc(NC(=O)Cn2nc3c(N4CCCC(C)C4)nccn3c2=O)cc(OC)c1` (stereo unspecified), the Inhibition was determined as 3.21%.

Take `CCCCOc1ccc(-c2cc3c4nnc(SCC(=O)Nc5ccc(CC)cc5)n4ccn3n2)cc1`: the Inhibition was 2.18%.

Take `COc1ccc(NC(=O)Cn2c(=O)c3nnc(C)n3c3ccccc32)cc1Cl`: the Inhibition was 0.53%.

On to `CC(=O)c1cccc(NC(=O)CSc2nc3ccccc3n3c(C)nnc23)c1`, for which the Inhibition is on record as 5.91%.

`CCCCOc1ccc(-c2cc3c4nnc(SCC(=O)Nc5ccc(Cl)cc5)n4ccn3n2)cc1`: the Inhibition was 2.71%.

`CCCc1nnc2c(=O)n(CC(=O)Nc3ccc4c(c3)OCCO4)c3ccccc3n12`: the Inhibition is 4.16%.

As for `COc1ccccc1-n1ccn2c(SCc3cccc(Cl)c3)nnc2c1=O`, the Inhibition is reported as 1.65%.

In the case of `O=C(Cn1nc2c3cc(F)ccc3ncn2c1=O)Nc1ccc2c(c1)OCO2`, the Inhibition worked out at 3.33%.

As to `O=C(Cn1nc2c(SCc3ccccc3)nccn2c1=O)NCc1ccc(Cl)cc1`, the Inhibition was found to be 1.33%.

Turning to `COc1ccccc1NC(=O)Cn1nc2c(SCc3ccccc3)nccn2c1=O`, the Inhibition is on record as 5.7%.

With `CCOC(=O)c1ccc(NC(=O)CSc2nnc3c4cc(-c5ccc(OC)cc5)nn4ccn23)cc1`, the Inhibition is given as -1.16%.

A word on the Inhibition: it is the relative decrease from the control value, in per cent.
